Common to all, as to assay: NCI-60 one-dose screen, 48 h (100 = growth as untreated, 0 = no growth, -100 = all killed)
Assay [1] relates to SK-MEL-2 melanoma. The note with it: 10 µM unless noted.
The test system of assay [2] is EKVX NSCLC. The following applies: 10 µM unless noted.
The test system of assay [3] is SN12C renal. The note with it: 10 µM unless noted.
Assay [4] relates to UO-31 renal. The note with it: 10 µM unless noted.
For assay [5], the system named is TK-10 renal. The following applies: 10 µM unless noted.
The subject of assay [6] is ACHN renal. The following applies: 10 µM unless noted.
The subject of assay [7] is CAKI-1 renal. The following applies: 10 µM unless noted.
The subject of assay [8] is A498 renal. The following applies: 10 µM unless noted.
Assay [9] has as its system CCRF-CEM leukemia. The following applies: 10 µM unless noted.
In assay [10] the test system is MOLT-4 leukemia. The note with it: 10 µM unless noted.
Assay [11] relates to SR leukemia. The note with it: 10 µM unless noted.
Assay [12] relates to RPMI-8226 leukemia. The following applies: 10 µM unless noted.
Assay [13] concerns OVCAR-8 ovarian. The following applies: 10 µM unless noted.
Assay [14] has as its system OVCAR-5 ovarian. The following applies: 10 µM unless noted.
Assay [15] concerns SK-OV-3 ovarian. The note with it: 10 µM unless noted.
In assay [16] the test system is IGROV1 ovarian. The following applies: 10 µM unless noted.
For assay [17], the system named is OVCAR-3 ovarian. The note with it: 10 µM unless noted.
The subject of assay [18] is HS 578T breast. The following applies: 10 µM unless noted.
For assay [19], the system named is NCI/ADR-RES ovarian. The note with it: 10 µM unless noted.
Assay [20] deals with OVCAR-4 ovarian. The following applies: 10 µM.

The panel holds about 83,000 compounds, 20% with a hit somewhere; the sample as a whole holds those more often.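 Cell lines were cultured in 96-well plates, exposed to a single compound concentration, and assessed for percent growth 48 hours later.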 Values without a mark were called inactive. Active and inactive are the calls of the source. How the source made its calls: active means growth percent below 10; inactive means the rest.

As to `CCOC(=O)c1cnc2ccc(Br)cc2c1Nc1cccc(S(N)(=O)=O)c1`, the growth in assay [1] was 109%; in assay [2], 96.2%; in [3] it was 97.3%; in [4], 81.2%; in assay [5], 105%; in assay [6], 96.2%. Further, the growth in [7] is 74.1%; in assay [8] it was 66.5%; in [9], 102%; in assay [10] it was 85.1%; in assay [11], 94.6%; in assay [12], 97%. The growth in assay [13] was 92.8%; in assay [14], 93.6%; in [15] it was 105%; in [16], 99.6%; in assay [17], 102%; in assay [18], 98.5%. Also, the growth in assay [19] was 97.4%.
Consider `CC1(C)[C@@H](NOCCCN)CC[C@]2(C)[C@H]3C(=O)C=C4[C@@H]5C[C@](C)(C(=O)O)CC[C@]5(C)CC[C@@]4(C)[C@]3(C)CC[C@@H]12`, for which the growth is -63.8% [100 µM] (active) in assay [1]; -41.4% [100 µM] (active) in assay [2]; -82.8% [100 µM] (active) in [3]; -100% [100 µM] (active) in [4]; -84.1% [100 µM] (active) in [5]; -100% [100 µM] (active) in assay [6]. Also, the growth in [7] was -79.1% [100 µM] (active); in assay [8] it was -88.7% [100 µM] (active); in assay [9] it was 11.6% [100 µM]; in assay [10] it was -6.4% [100 µM] (active); in [11], 17.9% [100 µM]; in assay [12], -5.46% [100 µM] (active). Also, the growth in assay [13] is -25.9% [100 µM] (active); in assay [14], -100% [100 µM] (active); in assay [15], -23.7% [100 µM] (active); in assay [16], -88.5% [100 µM] (active); in assay [17] it was -50.1% [100 µM] (active); in assay [18], -22.8% [100 µM] (active). In addition, the growth in [19] was -34.2% [100 µM] (active).
Take `O=C1COCCN1c1ccc(Nc2nc(Cl)nc(N3CCOCC3)n2)cc1`: the growth in assay [1] was 91.6%; in assay [2], 92.3%; in assay [3], 102%; in assay [4], 93.5%; in assay [5], 90.5%; in assay [6], 98.5%. The growth in assay [7] is 89.2%; in assay [8], 73.7%; in [9], 97%; in assay [10], 96.3%; in assay [11], 88.9%; in assay [12], 98.9%. Further, the growth in [13] was 97.9%; in assay [14], 88.3%; in assay [20], 102%; in assay [16], 103%; in assay [17], 103%; in assay [19] it was 97.6%.
As for `N#C/C(C(=O)c1ccccc1)=C1/C(=O)Nc2ccc(Br)cc21`, the growth is 113% in assay [1]; 87.5% in assay [2]; 91.8% in [3]; 67.2% in assay [4]; 142% in assay [5]; 88.7% in assay [6]. Moreover, the growth in [7] is 84%; in assay [8] it was 96.8%; in [9], 110%; in assay [10] it was 101%; in assay [11], 101%; in assay [12], 102%. Moreover, the growth is 99.5% in [13]; 107% in assay [14]; 85.7% in [15]; 90.9% in [16]; 107% in [17]; 92.5% in assay [18]. Further, the growth in [19] is 98.8%.
Regarding `CC(C)=CC/C=C(/C)[C@H]1CC[C@]2(C)[C@@H]1CC[C@@H]1[C@@]3(C)CCC(=O)NC(C)(C)[C@@H]3CC[C@]12C`, the growth is 3.93% [100 µM] (active) in assay [1]; 29.7% [100 µM] in assay [2]; -81.2% [100 µM] (active) in [3]; -98.7% [100 µM] (active) in assay [4]; 3.59% [100 µM] (active) in assay [5]; -63.5% [100 µM] (active) in [6]. Further, the growth in assay [7] was 6.46% [100 µM] (active); in assay [8], -16.4% [100 µM] (active); in assay [9], -9.45% [100 µM] (active); in assay [10], -14.3% [100 µM] (active); in assay [11], 12.3% [100 µM]; in assay [12], -31.4% [100 µM] (active). For the same molecule, the growth is 0.344% [100 µM] (active) in [13]; 9.08% [100 µM] (active) in assay [14]; 38.6% [100 µM] in [15]; -67.6% [100 µM] (active) in assay [16]; -63.9% [100 µM] (active) in assay [17]; -17.7% [100 µM] (active) in assay [18]. For the same molecule, the growth in assay [19] was 13% [100 µM].
For the molecule `CC1(C)NCCC[C@]2(C)[C@H]3C=CC4=C5C[C@](C)(CO)CC[C@]5(C)CC[C@@]4(C)[C@]3(C)CC[C@@H]12`, the growth was -84.9% [100 µM] (active) in assay [1]; -87.1% [100 µM] (active) in [2]; -94% [100 µM] (active) in assay [3]; -98.1% [100 µM] (active) in assay [4]; -78.3% [100 µM] (active) in [5]; -95.4% [100 µM] (active) in assay [6]. The growth in assay [7] was -96.5% [100 µM] (active); in assay [8], -88.7% [100 µM] (active); in [9] it was -44.1% [100 µM] (active); in assay [10], -56.7% [100 µM] (active); in assay [11] it was -5.08% [100 µM] (active); in [12], -43.8% [100 µM] (active). In addition, the growth was -57.8% [100 µM] (active) in assay [13]; -98.7% [100 µM] (active) in [14]; -80.1% [100 µM] (active) in [15]; -84.5% [100 µM] (active) in assay [16]; -78.8% [100 µM] (active) in assay [17]; -46.8% [100 µM] (active) in [18]. Moreover, the growth in assay [19] is -86.4% [100 µM] (active).
